From the supplement of paper PMC6555819

How the values were obtained:
Experiment in all cases: PBM binding z-score (relative to random genomic background probes); higher = stronger binding; sequences stand for … in GC…GCGATTGACAGCGTAGAATGAAGG
[1] = tested on: RARb homodimer (NR concentration 270 nM)
Outline: (§1)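 Ligand-free nuclear receptor dimers were applied to custom Agilent 4×180K protein-binding microarrays whose double-stranded probes carried direct-repeat seeds, single-nucleotide variants, half-site ablations and random human genomic background sequences in 34-nt variable regions. Incubation lasted 1 h. Binding z-scores were computed against the random background probes from regression-normalized fluorescence.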

[2] = tested on: RARg:RXRa (NR concentration 270 nM, RXRa partner concentration 90 nM)
Outline: as §1

[3] = tested on: RARg homodimer (NR concentration 270 nM)
Outline: as §1

[4] = tested on: RXRa DBDmut IVT, anti-RXR (DBD mutation: RXRa K156A/R161A, NR concentration 90 nM)
Outline: as §1

[5] = tested on: RXRa homodimer (NR concentration 180 nM)
Outline: as §1

[6] = tested on: THRa:RXRa (NR concentration 90 nM, RXRa partner concentration 90 nM)
Outline: as §1

[7] = tested on: THRa homodimer (NR concentration 90 nM)
Outline: as §1

[8] = tested on: VDR homodimer (NR concentration 270 nM)
Outline: as §1

Sequence | PBM binding z-score [1] | PBM binding z-score [2] | PBM binding z-score [3] | PBM binding z-score [4] | PBM binding z-score [5] | PBM binding z-score [6] | PBM binding z-score [7] | PBM binding z-score [8]
CCTCGGAGGACAACAGGAGGCCAGAGCTGCCAGA | 0.662 | 0.553 | 1.08 | -0.152 | -0.394 | 0.476 | -0.155 | -0.208
GTGACTGGGGCATCAGCAGGTTACCATAACTTAA | 1.3 | 1.36 | 0.86 | -0.0186 | 0.481 | 1.09 | 0.198 | -0.0019
TCTTGTAGATCAAGCAGGTTAAGCAAGCCTGAGT | 0.0597 | -0.0759 | -0.399 | 0.344 | 0.228 | 0.275 | -0.299 | -0.175
TCATATAGGTAAAGGTGAAACTCGAACGATATGA | 1.6 | 1.84 | 1.54 | 0.648 | 2.47 | 1.57 | -0.601 | -0.375
AGTCAAAGTTCAGGACGAGGTAACGTACAGCACG | 3.47 | 4.77 | 4.74 | 2.99 | 2.92 | 3.9 | 1.82 | 2.1
CCTTACGGGTCACGAGGTTATAGGACGACGAGCG | 3.83 | 6.08 | 5.52 | 1.46 | 7.19 | 3.68 | 1.02 | 1.85
TAGCCTAGGTCATTGGGCCAGTATTGTACGCATC | 2.89 | 3.78 | 4.05 | 1.46 | 2.62 | 2.88 | 0.793 | 1.03
ACTAGCAGGCCAAGTTTGGGTCACTCAGACAAAG | 2.13 | 2.11 | 1.41 | 0.0571 | 0.7 | 2.33 | 0.94 | 0.117
TAGCTTAGGTCATGGGCCAGTATACCACGCGAAC | 3.13 | 4.31 | 4.67 | 0.975 | 3.74 | 3.68 | 2.42 | 0.172
CGAACTAGGTCAGAACAGGACAGTGTAGGATGAT | 2.16 | 2.56 | 3.47 | 0.551 | 1.28 | 3.47 | 0.227 | 0.291
TAGCCTAGGTCTTTCAGGGGCCAGTATAGAAAGC | 0.423 | 0.873 | 0.295 | -0.58 | -0.286 | 0.663 | -0.603 | -0.407
AGTCTAAGTTCACTAGGTAACGTAAGATTCAGCT | 2.21 | 3.35 | 3.69 | 4.47 | 2.31 | 2.27 | 0.878 | 4.71
TAGCCTAGGTCATTGGGCCACTATAGTACGCATC | 3.11 | 3.84 | 4.24 | 1.92 | 2.97 | 2.87 | 1.3 | 1.77
ATCGAAAGGTCGTGGGGTGAGTATACAGAAAGGC | 3.6 | 5.2 | 4.44 | 2.07 | 6.17 | 3.62 | 2.02 | 2.16
CTCGAAAGGTCGGTTGAGGTAAGTATACGGATAA | 1.72 | 2.37 | 2.35 | 0.522 | 1.83 | 4.54 | 0.648 | 0.257
CCTACTGGGCCATCAGGTCATAGATATCAACGTT | 2.46 | 2.03 | 1.95 | -0.116 | 1.28 | 3.09 | 2.91 | 1.11
CGAACTAGGTCAGAACAGGACAGTCAAGGATGAT | 2.26 | 2.65 | 3.09 | 0.873 | 1.35 | 3.42 | 0.288 | 0.29
CCTAGTTGGTCTAGGTCACACACGCTATAGGTAC | 3 | 2.36 | 2.69 | 0.925 | 1.88 | 2.99 | 2.78 | 1.78
ACATGTAGGTTAGCTGGGGTCATTCAGACTAGGC | 3.72 | 4.24 | 2.97 | 2.34 | 5.59 | 5.12 | 3.49 | 5.66

Sequence | PBM binding z-score [1] | PBM binding z-score [2] | PBM binding z-score [3] | PBM binding z-score [4] | PBM binding z-score [5] | PBM binding z-score [6] | PBM binding z-score [7] | PBM binding z-score [8]
CTAACTAGGTCAAAGGTCAAAGTCGAGCCAACCA | 4.93 | 8.93 | 7.64 | 2.72 | 10.3 | 4.84 | 1.59 | 3.19
TCGAGTAGGTTTCCAATGGGGCATTCAGCTTTCT | -0.0582 | -0.76 | -0.806 | 0.449 | -0.581 | -0.683 | -0.262 | -0.443
ATCGAAAGGTCGGGAGGTGAGTATACAGAAAGGC | 2.92 | 3.82 | 3.34 | 0.594 | 3.58 | 2.21 | 0.967 | 0.718
GCTAGCAGGCCATTTGAGTCACTCAATGACGGGC | -0.381 | -0.0759 | 0.0765 | -0.0136 | -0.11 | 0.249 | -1.02 | -0.525
GTACCAAGCTGAATAGGTCGTTGATGAGTAGGCG | 0.0267 | -0.0216 | 0.164 | -0.0938 | 0.371 | -0.0665 | -0.873 | -0.43
GTACCAAGGTGAAGAGGTCGTTGATGAGTAGGCG | 2.46 | 3.26 | 1.79 | 0.608 | 2.65 | 2.47 | 1.09 | 2.21
CGACCTAGGTCATCCAGGACAGTGAATACATTGA | 3.41 | 4.75 | 4.97 | 2.6 | 3.37 | 4 | 2.18 | 2.5
CGTCAAAGTTCAGCTAAGGTAACGTAAAGCACGC | 3.8 | 4.28 | 5.29 | 3.46 | 3.15 | 5.46 | 2.11 | 1.84
AGAATGAGGGCAATGAGTTGATAGCACGGGTGGC | 1.18 | 1.31 | 1.47 | 2.27 | 0.95 | 1.59 | 0.363 | 3.47
ATCGAAAGGTCGACGAGGTGAGTATTCACCGTTT | 3.13 | 4.29 | 4.32 | 1.13 | 4.63 | 3.65 | 0.672 | 0.806
CCTCGGTGGACAACAGGAGGTCAGAGCTGCCAGA | 2.99 | 2.06 | 1.73 | -0.87 | 1.64 | 1.97 | 0.341 | 0.396
GGCACGAGGGCATTCGAGTTGATAGCATGGCGAT | 0.614 | 1.04 | 1.53 | 3.11 | 0.455 | 3.42 | -0.251 | 3.45
ATGTCTAGGTAAAAGTTCAGTGAATCCCGAGGAT | 2.32 | 1.91 | 1.91 | 0.508 | 1.57 | 1.11 | 0.0268 | 0.949
CCTTACGTGTCACGAGGTTATAGCACGACGAGCG | 1.49 | 2.24 | 1.64 | 0.866 | 2.06 | 1.96 | 0.982 | 1.01
ATATCTAGGTAAGACTCAGTTCAGTGAAGAACGC | 0.918 | 0.275 | 0.108 | 0.525 | 0.354 | 0.631 | 0.604 | 1.41
TCGTATAGGTAAATGCTAGGTGAAAGTCCGATCT | 0.475 | 0.402 | 0.0931 | 1.07 | 0.407 | 1.48 | 0.325 | -0.0661
CTACCAAGGTGAACAACGTCGTTGATTACTATTC | 0.607 | 0.832 | 0.962 | 0.685 | 0.887 | 1.79 | 0.72 | -0.472
CCTGCTAGGGCAATGGTCAGCTAAAGCAGCTCGC | 0.431 | 0.176 | 0.604 | -0.414 | -0.159 | -0.164 | -0.86 | -0.814
AGAATGAGGTGACCAAAGATCAGGGAAACGCTTG | 0.672 | 1.06 | 1.01 | -0.266 | 1.51 | 2.53 | 0.878 | -0.347

Sequence | PBM binding z-score [1] | PBM binding z-score [2] | PBM binding z-score [3] | PBM binding z-score [4] | PBM binding z-score [5] | PBM binding z-score [6] | PBM binding z-score [7] | PBM binding z-score [8]
TCTCGGAGTACACGAAAGGTCAGAGCTCGACATC | 4.24 | 3.91 | 3.72 | 1.14 | 3.87 | 3.02 | 0.15 | 0.908
ATCTCAAGGTAAGACTCAGTTCAGTGAAGAACGC | 0.641 | 0.668 | 0.469 | 0.363 | 0.542 | 1.36 | 0.884 | 1.5
CGTTCAAGGTCAAGGTCAGTGAAAGAGACTCGAA | 5.27 | 6.92 | 7.85 | 3.86 | 6.6 | 4.48 | 4.1 | 3.59
CCTAGCAGGCCAGGGTCACTCCAGCATTTCGCTT | 2.7 | 2.61 | 2.18 | 0.578 | 2.86 | 2.61 | 1.02 | 1.64
ATATCAAGGTGATCGTGAGGTCGTTGATACTAAC | 1.5 | 2.42 | 1.24 | 0.829 | 1.61 | 3.46 | 2.27 | 2.79
ACTCGGAGGACAAAGGTCAGAGTTACGCCAGTGA | 4.32 | 5.86 | 4.91 | 1.63 | 4.97 | 3.59 | 0.845 | 0.984
CCTAGCAGGCCTATCTGGGTCACTCAAGGCTTGA | 1.68 | 0.716 | 0.616 | -0.488 | 0.644 | 2.3 | 0.219 | -0.239
ATCTCTAGGTAACAAGTTCAGGGAAAGAGAGGAC | 1.98 | 1.77 | 1.62 | 1.06 | 1.23 | 1.85 | 1.01 | 2.78
CATACAGGGGCAGCTAGGCCAGAGTAGGGACGGC | 0.473 | 0.498 | 1.02 | -0.381 | -0.153 | 0.05 | -0.63 | -0.506
TCTCGGAGGACACTAAGGTCAGAGCTTTCCAGAG | 3.82 | 3.4 | 3.84 | 1.33 | 2.26 | 3.71 | 3.11 | 2.73
CGTCCATGGTCAAGGTCAGTGAAAGAGACTCGAA | 3.21 | 3.15 | 3.78 | 0.79 | 2.4 | 2.84 | 1.79 | 1.02
GCTGCTAGGTCAAGTGATGGTCAGCTAAAGCTCG | 3.68 | 4.85 | 5.33 | 1.6 | 2.93 | 2.85 | 0.545 | -0.211
CAAACTAGGTCCAGAGGTCAAAGTCCGCTTCCCG | 4.66 | 5.31 | 4.62 | 2.53 | 6.34 | 3.75 | 1.72 | 4.18
GGAACGAGGGCAAGTTGATAGTAGAGTTTGATGG | 1.75 | 1.54 | 2.17 | 2.51 | 0.814 | 1.36 | 0.454 | 2.31
CCGACTGGGGTAAGGTTACCATAACGCACAGCCA | 1.12 | 0.907 | 0.859 | -0.0386 | 1.55 | 2.36 | 1.47 | 0.414
TATACAGGGTCAAAGGCCCGAGTACGAATGTCGA | 2.83 | 5.28 | 4.67 | 2.83 | 5.91 | 3.23 | 0.794 | 2.5
ATCGAAAGCTCGAAGGTGAGTATACCCACCCGAA | -0.378 | -0.032 | 0.202 | -1.19 | 0.158 | -0.167 | -1.04 | -0.249
ATATGTAGGTTACATCTGGGTCATTCAGGCTATG | 3.02 | 3.33 | 2.31 | 0.961 | 2.38 | 3.17 | 1.31 | 1.8
CTTACTGGGCCATTCAGAGGTCATTGATCATATG | 4.12 | 4.5 | 3.62 | 1.88 | 4.04 | 3.24 | 1.61 | 3.73
